In PubChem BioAssay (EPA / NIEHS) one finds outcome and AC50 data, which are given here for 40 molecules.

Results filed as inconclusive are left out. Calls of active or inactive are those of the source. How the source made its calls: active means hit-call score of the fitted dose curve at least 0.9, where 1 is the maximum; inconclusive means response in the unintended direction; inactive means score below 0.9.

What is called AC50 is the midpoint of the concentration-response curve, whichever way the signal moves.

Cytochrome P450 3A4 (Homo sapiens), sequence (P08684 whole entry, looked up): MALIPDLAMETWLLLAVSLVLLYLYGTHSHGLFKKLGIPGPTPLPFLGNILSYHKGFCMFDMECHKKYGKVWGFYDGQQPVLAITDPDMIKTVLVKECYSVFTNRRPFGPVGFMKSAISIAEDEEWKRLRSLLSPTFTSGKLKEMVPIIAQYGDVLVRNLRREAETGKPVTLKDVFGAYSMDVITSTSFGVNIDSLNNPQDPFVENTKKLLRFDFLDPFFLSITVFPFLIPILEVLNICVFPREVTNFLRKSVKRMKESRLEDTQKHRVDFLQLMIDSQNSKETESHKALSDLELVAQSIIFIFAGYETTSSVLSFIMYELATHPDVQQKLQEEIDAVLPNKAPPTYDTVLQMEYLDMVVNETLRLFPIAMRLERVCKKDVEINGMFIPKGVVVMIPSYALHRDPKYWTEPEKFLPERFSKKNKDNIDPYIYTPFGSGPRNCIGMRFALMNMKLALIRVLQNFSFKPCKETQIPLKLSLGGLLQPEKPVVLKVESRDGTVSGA

Read-out in this test: Cytochrome P450 3A4 (Homo sapiens) (UniProt P08684)
Description: CLD_CYP3A4_24hr: CellzDirect (CLD) Gene Expression Assay for xenobiotic metabolism (CYP3A4) at 24 hours (AID 2283689). As to the method: CLD_24hr is a cell-based, multiplexed-readout assay that uses hepatocyte, a human liver primary cell, with measurements taken at 24 hours after chemical dosing in a 96-well plate.CLD_CYP3A4_24hr is one of 16 assay component(s) measured or calculated from the CLD_24hr assay. It is designed to make measurements of mRNA induction, a form of inducible reporter, as detected with chemiluminescence signals by Quantitative Nuclease Protection Assay (qNPA) technology.Data from the assay component CLD_CYP3A4_24hr was analyzed at the endpoint, CLD_CYP3A4_24hr, in the positive analysis fitting direction relative to DMSO as the negative control and baseline of activity. Using a type of inducible reporter, gain-of-signal activity can be used to understand changes in the reporter gene as they relate to the gene CYP3A4. Furthermore, this assay endpoint can be referred to as a primary readout. To generalize the intended target to other relatable targets, this assay endpoint is annotated to the cyp intended target family, where subfamily is xenobiotic metabolism.
Human hepatocyte cultures were treated daily for two consecutive days with fresh dosing solutions containing appropriate concentrations of the 320 ToxCast chemicals (chemical identities were blinded to CellzDirect and other ToxCast collaborators), vehicle control (0.2% DMSO), and positive control inducers as summarized in Table 1. Due to the large number of treatment groups and chemicals examined, the ToxCast chemicals were divided into two groups (spanning two independent cultures of hepatocytes from separate donor preparations (Hu778: ToxCast plates 1 and 2; Hu776: ToxCast plates 3 and 4). Each preparation of human hepatocyte cultures was treated with respective vehicle control, medium only control, set of six positive controls/reference chemicals for the five hepatic receptor pathways, and a subset of eight of the ToxCast chemicals (indoxacarb, pyrithiobac-sodium, norflurazon, cyhalofop-butyl, methomyl, thiram, acetochlor, and propiconazole). These replicate data, coupled with internal replicates designed within the blinded ToxCast chemical library, provided additional data to evaluate interindividual differences between hepatocyte preparations and their potential impact on chemical profiles.Cell morphology and integrity were evaluated using phase-contrast microscopy as an indicator of hepatocyte cell health (Tyson & Green, 1987). Cultures for each treatment group (i.e., media, vehicle [0.2% DMSO], positive control inducers [multiple concentrations], and the ToxCast chemicals [multiple concentrations]) were observed and cell morphology was assessed relative to vehicle control cultures at each harvest time point (0, 6, 24, or 48 h). […] Images were evaluated at the conclusion of the study to assess changes in cell integrity and account for the effects of chemical exposure on uncharacteristic changes in concentration-dependent gene expression profiles. The results from these determinations of apparent cytotoxicity were annotated (yes/no) alongside the corresponding qNPA data for reference.At the conclusion of each treatment period, hepatocyte cultures (96-well) were washed with 1 volume of HBSS, lysed by addition of 25 ul ArrayPlate lysis buffer (HTG, Tucson, AZ), and 70 ul/well of Denaturation Oil, denatured by incubation at 95C for 10 min, and frozen at approximately -70C until analysis by nuclease protection assay (qNPA) (Roberts et al., 2007). For qNPA analysis, cell lysates were thawed at 50C for approximately 30 min, qNPA probes were added, and samples were incubated at 95C for 10 min to begin the detection process by denaturing the target RNA, dissociating the duplexes and secondary structure hybridization. At the conclusion of the hybridization period, S1 nuclease reagent was added to each sample to digest all nonprotected nucleotides at 50C for 60-90 min. […]
`CNC(=O)N(C)c1nnc(C(C)(C)C)s1`: the call was inactive.

As for `O=C(O)c1c(Cl)ccc2cc(Cl)cnc12`, the outcome was inactive.

For the molecule `CCOc1nc(C(Cl)(Cl)Cl)ns1`, the result was inactive.

On to `CCNP(=S)(OC)O/C(C)=C/C(=O)OC(C)C` (stereo not given), for which the AC50 was 1.94 µM (active).

As for `CS(=O)(=O)c1ccc(C(=O)C2C(=O)CCCC2=O)c([N+](=O)[O-])c1`, the molecule was called inactive.

Regarding `Nc1c(Cl)c(F)nc(OCC(=O)O)c1Cl`, the molecule was called inactive.

For `CCN(CC)C(=O)C(C)Oc1cccc2ccccc12` (stereo not given), the call was inactive.

With `CCCCC(C#N)(Cn1cncn1)c1ccc(Cl)cc1` (stereo not given), the AC50 is 9.54 µM (active).

Turning to `CC(C)=CC1C(C(=O)OCc2coc(Cc3ccccc3)c2)C1(C)C` (stereo not given), the molecule was called inactive.

Turning to `CCOc1cc(C(C)(C)C)ccc1C1COC(c2c(F)cccc2F)=N1` (stereo not given), the AC50 was 1.9 µM (active).

Take `CCOC(=O)C(C)OC(=O)c1cc(Oc2ccc(C(F)(F)F)cc2Cl)ccc1[N+](=O)[O-]` (stereo not given): the AC50 is 3.19 µM (active).

Consider `Cc1nc(N(C)C)nc(OC(=O)N(C)C)c1C`, for which the half-maximal activity concentration (AC50) is 20 µM (active).

In the case of `CCOc1nc(F)cc2nc(S(=O)(=O)Nc3c(Cl)cccc3Cl)nn12`, the AC50 was 2.93 µM (active).

Regarding `CSC(=O)c1c(C(F)F)nc(C(F)(F)F)c(C(=O)SC)c1CC(C)C`, the AC50 is 2.07 µM (active).

As to `Cn1c(-c2ccccc2)cc(-c2ccccc2)[n+]1C`, the molecule was called inactive.

In the case of `COP(=S)(OC)SCn1nnc2ccccc2c1=O`, the AC50 is 20 µM (active).

In the case of `N#Cc1c(Cl)cccc1Cl`, the call was inactive.

For the molecule `N#Cc1c[nH]cc1-c1cccc2c1OC(F)(F)O2`, the AC50 was 4.26 µM (active).

In the case of `N#CN=C1SCCN1Cc1ccc(Cl)nc1`, the AC50 was 10.9 µM (active).

As for `CC1(C)C(C(=O)OC(C#N)c2cccc(Oc3ccccc3)c2)C1(C)C` (stereo not given), the AC50 is 13 µM (active).

Turning to `CCOP(=S)(OCC)Oc1nc(Cl)n(C(C)C)n1`, the AC50 is 0.677 µM (active).

Turning to `CC(C)(C)C(=O)C(Oc1ccc(Cl)cc1)n1cncn1` (stereo not given), the concentration at half-maximal activity (AC50) is 1.63 µM (active).

Turning to `CN=C=S`, the molecule was classed as inactive.

Turning to `CCN(CC)c1nc(C)cc(OP(=S)(OC)OC)n1`, the AC50 is 3.81 µM (active).

With `COC(=O)NC(=S)Nc1ccccc1NC(=S)NC(=O)OC`, the AC50 is 3.97 µM (active).

For the molecule `CCOP(=O)(OCC)Oc1nc(Cl)c(Cl)cc1Cl`, the AC50 was 3.97 µM (active).

On to `CCCCOCN(C(=O)CCl)c1c(CC)cccc1CC`, for which the outcome was inactive.

With `C=CCOC(=O)C(C)(C)OC(=O)c1cc(-n2c(=O)cc(C(F)(F)F)n(C)c2=O)ccc1Cl`, the AC50 was 0.47 µM (active).

With `O=P(O)(O)CCCl`, the call was inactive.

As for `Cc1cc(C)nc(Nc2ccccc2)n1`, the AC50 is 1.78 µM (active).

Turning to `CCCC(=NOCC)C1=C(O)CC(CC(C)SCC)CC1=O` (stereo not given), the AC50 was 32.9 µM (active).

In the case of `C=C(C)CN(CC)c1c([N+](=O)[O-])cc(C(F)(F)F)cc1[N+](=O)[O-]`, the AC50 was 5.33 µM (active).

Consider `COc1cc(OC)nc(NC(=O)NS(=O)(=O)c2ncccc2OCC(F)(F)F)n1`, for which the call was inactive.

In the case of `COP(=O)(OC)O/C(C)=C/C(=O)N(C)C`, the molecule was called inactive.

`Cc1cnc(C2=NC(C)(C(C)C)C(=O)N2)c(C(=O)O)c1` (stereo not given): the molecule was called inactive.

As to `CC(C)N1C(=O)N(c2ccccc2)CSC1=NC(C)(C)C`, the AC50 is 20 µM (active).

On to `CC1(C)CCC(=Cc2ccc(Cl)cc2)C1(O)Cn1cncn1` (stereo not given), for which the outcome was inactive.

Take `CCSC(=O)N1CCCCCC1`: the AC50 is 0.0865 µM (active).

As for `COC(=O)NS(=O)(=O)c1ccc(N)cc1`, the outcome was inactive.

Consider `Clc1nc(Cl)nc(Nc2ccccc2Cl)n1`, for which the molecule was called inactive.
